Shown are actives, neighbours in structure and some others; about 2.1% of the full set was active somewhere.
HSV augment – increases HSV replication in cells. HSV replication augmentation in cells, fold increase. maximum fold increase. actives 0.005% (n = 220,000). AID 1956; in the data active = maximum fold increase above about 1.5; inconclusive = no clear call, values can overlap the other calls; tested in PC3 cells
ROMK primary – modulates human ROMK potassium channel activity. P48048. Tet-inducible ROMK, thallium flux fluorescence; actives lie on both sides. B-score at 10 µM. actives 2% (n = 130,000). AID 1918;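 active = signal ratio slope over the read window, or its plate-corrected B-score, at least 3 SD from the plate mean, either direction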;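 also: B-score of the F/F0 ratio slope over 7 to 12 s after thallium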
Target sequence (P48048 whole entry, looked up): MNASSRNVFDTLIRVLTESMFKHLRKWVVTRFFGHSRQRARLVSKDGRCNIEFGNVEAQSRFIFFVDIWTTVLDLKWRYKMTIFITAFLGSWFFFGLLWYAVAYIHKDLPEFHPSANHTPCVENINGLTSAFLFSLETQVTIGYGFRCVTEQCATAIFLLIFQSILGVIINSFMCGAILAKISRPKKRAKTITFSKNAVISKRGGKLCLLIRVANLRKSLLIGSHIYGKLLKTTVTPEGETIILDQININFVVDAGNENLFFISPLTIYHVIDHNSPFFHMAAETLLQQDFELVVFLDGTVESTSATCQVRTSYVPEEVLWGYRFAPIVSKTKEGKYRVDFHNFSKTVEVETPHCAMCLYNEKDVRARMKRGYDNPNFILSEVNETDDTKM
Arbovirus anti – arbovirus infection inhibition; inhibition, % at 10 µM; actives 0.37% (n = 200,000); arbovirus infection cell-based antiviral screen; in the data active = inhibition above about 30%
Efa HMGR inh – blocks class II HMG-CoA reductase of Enterococcus faecalis. purified E. faecalis HMGR, NADPH absorbance 340 nm kinetic. inhibition, % at 10 µM. actives 0.41% (n = 190,000). AID 1066;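 active = inhibition above a set limit, the median over all tested compounds plus 3 SD, cut at about 9.5% in these data; inconclusive = no clear call, values can overlap the other calls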;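 also: enzyme runs in reverse so mevalonate oxidation gives rising NADPH absorbance; 0% = complete reaction with DMSO and 100% = background rate lacking mevalonate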
m-calpain inh – calpain II (pig) inhibition | AID 1236 | actives 0.37% (n = 220,000) | inhibition, % at 16 µM | purified calpain II, fluorogenic peptide substrate, 30 min;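 active = inhibition above about 50%, limit read from the data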
ROMK retest – retested hit modulating human ROMK potassium channel; shares compounds with ROMK primary; ROMK thallium flux, fluorescence ratio; active compounds read low; normalized thallium flux (F/F0 slope) at 10 µM; actives 54% (n = 3,000);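 active = Flux at 10 µM at least 3 SD below or above vehicle control mean in one or both replicates; inconclusive = no clear call, values can overlap the other calls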
The depositor's hits bear a star.

c1csc(CNc2ncnc3sccc23)c1 was read as HSV augment inactive, ROMK primary -2.9*, Arbovirus anti 5 and ROMK retest 0.066*.
Screening CC(=O)N1CCCc2cc(S(=O)(=O)N3CCc4ccccc4C3)ccc21 returned HSV augment inactive, ROMK primary -1.4, Arbovirus anti 9, Efa HMGR inh 4 and m-calpain inh 25.
Screening Cc1ccc(OCCNC(=O)C(=O)NCc2ccco2)cc1 returned HSV augment inactive, ROMK primary 3*, Arbovirus anti -15, Efa HMGR inh 9, m-calpain inh 13 and ROMK retest 0.1*.
`CCN(CC)C(=O)C(=O)c1ccn(-c2c(C)csc2C(=O)OC)c1` gave HSV augment inactive, ROMK primary 1.1, Arbovirus anti 8, Efa HMGR inh -3 and m-calpain inh 7.
Screening CCC(C)N1C(=O)CCC1C(=O)O (configuration not stated) returned HSV augment inactive, ROMK primary -8.2*, Arbovirus anti 4, Efa HMGR inh -5, m-calpain inh -5 and ROMK retest 0.08.
O=C(Nc1ccc(OCC(=O)N2CCC(Cc3ccccc3)CC2)cc1)c1ccco1 was read as HSV augment inactive, ROMK primary -3.1*, Arbovirus anti -1, Efa HMGR inh -4, m-calpain inh 19 and ROMK retest 0.067*.
CC1(C)C(CSc2nc3ccccc3[nH]2)C1(Cl)Cl (configuration not stated) was read as HSV augment inactive, ROMK primary -0.5, Arbovirus anti 1, Efa HMGR inh -3 and m-calpain inh 44.
Screening Cc1ccn2cc(CCNC(=O)COc3ccccc3)nc2c1 returned HSV augment inactive and m-calpain inh -5.
`Cc1ccc(CN2CCN(CC(=O)N/N=C/c3ccc(C)o3)CC2)cc1` gave HSV augment inactive and m-calpain inh 34.
`Cn1c(=O)c2[nH]c(-c3ccccc3Cl)c(O)c2n(C)c1=O` gave HSV augment inactive, ROMK primary -3.9*, Arbovirus anti 2, Efa HMGR inh -2, m-calpain inh -14 and ROMK retest 0.063*.
Screening O=C(c1ccccc1Cl)N(Cc1ccc(Br)cc1)N1C(=O)CCCC1=O returned HSV augment inactive, Arbovirus anti -1, Efa HMGR inh -8 and m-calpain inh 8.
CCCCCCCCNC(=S)NCCN1CCCCC1 was read as HSV augment inactive, ROMK primary -2.6*, Arbovirus anti 1, Efa HMGR inh -18, m-calpain inh 27 and ROMK retest 0.048*.
Screening CCOc1ccc(/C=C/[N+](=O)[O-])c2ccccc12 returned HSV augment inactive, ROMK primary -3.8*, Arbovirus anti -35, Efa HMGR inh -3, m-calpain inh -3 and ROMK retest 0.043*.
Cc1ccc(N2CCN(C(=O)NC3CCCCC3)CC2C)cc1 (configuration not stated) was read as HSV augment inactive and m-calpain inh 13.
Cn1nnnc1SCCNCc1ccccc1OCc1ccc(F)cc1 was read as HSV augment inactive, ROMK primary -3.8*, Arbovirus anti -1, Efa HMGR inh -6, m-calpain inh 39 and ROMK retest 0.059*.
`Cn1c(=O)c2c(nc(N3CCc4ccccc4C3)n2C)n(C)c1=O` gave HSV augment inactive, ROMK primary -0.33, Arbovirus anti 2, Efa HMGR inh 0 and m-calpain inh -8.
`O=C(Cn1cc2c(n1)CCCCC2)Nc1ccccc1Br` gave HSV augment inactive, ROMK primary -0.32 and m-calpain inh -7.
CC1=C(C(=O)OCC(Cl)(Cl)Cl)N2C(=O)C(NC(=O)Cc3ccccc3)C2SC1 (configuration not stated) was read as HSV augment inactive, ROMK primary -3.1*, Arbovirus anti 7, Efa HMGR inh -7, m-calpain inh -5 and ROMK retest 0.061*.
Screening Cc1ccc(C)c(N2CCN(C(=O)c3ccc(CSc4nc5ccncc5[nH]4)cc3)CC2)c1 returned HSV augment inactive, ROMK primary -4.2*, Arbovirus anti -15, Efa HMGR inh 2, m-calpain inh -28 and ROMK retest 0.072.
For O=C(C[n+]1cccc(CNC(=O)c2ccc(OC(F)F)cc2)c1)Nc1ccc(F)cc1 the results were HSV augment inactive, ROMK primary -1.4, Arbovirus anti 2, Efa HMGR inh -6 and m-calpain inh 10.
Screening COc1ccc(NC(=O)c2c[nH]n3c(=O)cc(C4CCN(C(=O)OC(C)(C)C)CC4)nc23)cc1Cl returned HSV augment inactive, ROMK primary 0.31, Arbovirus anti 49*, Efa HMGR inh -5 and m-calpain inh 20.
`COc1cc(/C=N/NC(=O)c2cccnc2)ccc1OC(=O)c1ccc([N+](=O)[O-])cc1` gave HSV augment inactive, ROMK primary -1, Arbovirus anti 0, Efa HMGR inh 2 and m-calpain inh 20.
COc1ccccc1NS(=O)(=O)c1cccc(-n2c(O)c(C=Nc3ccccc3C(=O)O)c3ccccc3c2=O)c1 was read as HSV augment inactive and m-calpain inh -33.
COC(=O)c1sccc1N/N=C/c1cccc(Oc2ccccc2)c1 was read as HSV augment inactive, ROMK primary 0.77, Arbovirus anti 5, Efa HMGR inh -2 and m-calpain inh -3.
`Cc1ccc(NC(=O)c2ccccc2O)cc1` gave HSV augment inactive, Arbovirus anti 11, Efa HMGR inh -1, m-calpain inh -12 and ROMK retest 0.065*.
`COC(=O)c1cc(C(=O)N2CCN(c3cccc(Cl)c3)CC2)cc([N+](=O)[O-])c1` gave HSV augment inactive, ROMK primary 3.7*, Arbovirus anti -1, Efa HMGR inh -5, m-calpain inh 22 and ROMK retest inconclusive.
N#Cc1c(Cc2cccc3ccccc23)nn(CCO)c1N was read as HSV augment inactive.
Cc1ccc(NC(=O)N2CCCN(Cc3ccc(F)cc3)C2)cc1C was read as HSV augment inactive, ROMK primary -4*, Arbovirus anti -37, Efa HMGR inh 2, m-calpain inh -23 and ROMK retest 0.056*.
`Oc1cc(O)c2c(c1)O[C@H](c1ccc(O)c(O)c1)[C@@H](O)C2` gave HSV augment inactive and m-calpain inh -5.
`Cc1ccccc1OCC(=O)Nc1ccccc1CO` gave HSV augment inactive, ROMK primary -1.2, Arbovirus anti 5, Efa HMGR inh -3 and m-calpain inh 17.
N#Cc1c(SCc2ccccc2)sc(C(=O)c2ccccc2)c1N was read as HSV augment inactive, Arbovirus anti -15, Efa HMGR inh -4 and m-calpain inh -43.
Screening COc1ccc(/C=C2\SC(=S)N(CC(=O)N3CCN(C)CC3)C2=O)cc1 returned HSV augment inactive and m-calpain inh -1.

Screening results (PubChem)
